The supplement of paper PMC6992640
± gives the standard deviation of the averaged measurements.

Tests used:
Assay in all cases: cell viability (% of vehicle); higher = less cytotoxic
Details in all cases: 10 µM; 72 h
[1] = system: HCI01 (cells of a triple-negative basal-like breast cancer xenograft)
[2] = system: HCI03 (cells of an ER-positive luminal breast cancer xenograft)
[3] = system: HCI09 (cells of a triple-negative luminal androgen receptor type breast cancer xenograft)
[4] = system: HCI11 (cells of an ER-positive luminal breast cancer xenograft)
[5] = system: HCI13 (cells of an ER-positive luminal breast cancer xenograft)
[6] = system: HCI16 (cells of a triple-negative basal-like breast cancer xenograft)
[7] = system: UCD52 (cells of a triple-negative basal-like breast cancer xenograft)
[8] = system: WHIM2 (cells of a triple-negative basal-like breast cancer xenograft)
[9] = system: WHIM30 (cells of a triple-negative basal-like breast cancer xenograft)
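Note: PDX cells carrying CMV promoter-driven luciferase, viability read as total photon flux per second by IVIS imaging following D-luciferin, vehicle control 0.1% DMSO.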

| Compound | cell viability [1] | cell viability [2] | cell viability [3] | cell viability [4] | cell viability [5] | cell viability [6] | cell viability [7] | cell viability [8] | cell viability [9] |
| --- | --- | --- | --- | --- | --- | --- | --- | --- | --- |
| COc1ccc(CC2c3cc(OC)c(OC)cc3CC[N+]2(C)CCC(=O)OCCCCCOC(=O)CC[N+]2(C)CCc3cc(OC)c(OC)cc3C2Cc2ccc(OC)c(OC)c2)cc1OC.O=S(=O)([O-])c1ccccc1.O=S(=O)([O-])c1ccccc1 (stereo not drawn) [Cisatracurium Besylate] | 177 ± 73 | 129 | 102 ± 17 | 109 | 80.4 ± 3.9 | 129 | 119 ± 6.3 | 65.1 ± 7.3 | 120 ± 7 |
| OCC(O)C(O)C(O)C(O)CO (stereo not drawn) [Sorbitol] | 89.2 ± 28 | 132 | 92.6 ± 8.6 | 84 | 102 ± 3.2 | 111 | 87.63 ± 0.58 | 86.6 ± 8.6 | 83.33 ± 0.53 |
| Cc1ccc(NC(=O)C2(c3ccc4c(c3)OC(F)(F)O4)CC2)nc1-c1cccc(C(=O)O)c1 | 104 ± 31 | 89.5 | 78.15 ± 0.74 | 101 | 66 ± 2.5 | 103 | 86.82 ± 0.29 | 92.4 ± 28 | 157 ± 13 |
| OC(Cn1cncn1)(Cn1cncn1)c1ccc(F)cc1F [Fluconazole hydrate] | 116 ± 7.6 | 109 | 99.4 ± 25 | 89.7 | 138 ± 7.4 | 101 | 93.5 ± 5.6 | 99.1 ± 9.9 | 127 ± 21 |
| CCOC(=O)C(CCc1ccccc1)NC(C)C(=O)N1CCCC1C(=O)O.O=C(O)C=CC(=O)O (stereo not drawn) [Enalapril Maleate] | 128 ± 31 | 126 | 101 ± 2.9 | 72.3 | 102 ± 8.6 | 120 | 120 ± 4.4 | 116 ± 15 | 104 ± 3 |
| CCCCC(=O)N(Cc1ccc(-c2ccccc2-c2nnn[nH]2)cc1)[C@H](C(=O)O)C(C)C.CCOC(=O)[C@H](C)C[C@@H](Cc1ccc(-c2ccccc2)cc1)NC(=O)CCC(=O)O | 98.1 ± 17 | 141 | 95.6 ± 18 | 92.9 | 87.9 ± 5.7 | 112 | 95.1 ± 8.6 | 93.4 ± 8.2 | 131 ± 11 |
| CN1CCC(=C2c3ccccc3CCn3c(C=O)cnc32)CC1 [Alcaftadine] | 94.1 ± 31 | 117 | 94.3 ± 18 | 86.9 | 120 ± 20 | 124 | 92.4 ± 10 | 97.9 ± 3.4 | 114 ± 6.9 |
| Cc1ccc(-n2[nH]c(C)c(NN=C3C=CC=C(c4cccc(C(=O)O)c4)C3=O)c2=O)cc1C.NCCO.NCCO [Eltrombopag Olamine] | 82.7 ± 71 | 79.3 | 26.4 ± 4 | 71 | 43.8 ± 1.1 | 119 | 76.8 ± 6.6 | 36.8 ± 0.9 | 104 ± 17 |
| C[N+](C)(C)CCOC(=O)CCC(=O)OCC[N+](C)(C)C.O.O.[Cl-].[Cl-] [Succinylcholine Chloride Dihydrate] | 109 ± 8 | 104 | 96.9 ± 9.6 | 97.2 | 112 ± 16 | 101 | 61.6 ± 1.2 | 89.3 ± 5.8 | 133 ± 22 |
| CCn1cc(C(=O)O)c(=O)c2cc(F)c(N3CCNC(C)C3)c(F)c21.Cl (stereo not drawn) [Lomefloxacin HCl] | 97.5 ± 19 | 95.2 | 94.5 ± 7.8 | 96.1 | 76 ± 14 | 107 | 91.5 ± 2.9 | 83.75 ± 0.15 | 150 ± 10 |
| O=C1CCCC(=O)C1C(=O)c1ccc(C(F)(F)F)cc1[N+](=O)[O-] [Nitisinone] | 105 ± 31 | 110 | 93.2 ± 5.5 | 87.8 | 109 ± 25 | 137 | 103 ± 10 | 79.6 ± 4.9 | 149 ± 19 |
| Cc1nccn1CC1CCc2c(c3ccccc3n2C)C1=O.Cl.O.O (stereo not drawn) [Ondansetron hydrochloride dihydrate] | 101 ± 12 | 82.1 | 117 ± 49 | 107 | 143 ± 6 | 106 | 83.84 ± 0.49 | 88.3 ± 12 | 68.2 ± 14 |
| CCOc1nc2cccc(C(=O)O)c2n1Cc1ccc(-c2ccccc2-c2nn[nH]n2)cc1 [Candesartan] | 98 ± 5.4 | 122 | 93.6 ± 2.2 | 101 | 127.9 ± 1.2 | 109 | 82.15 ± 0.28 | 85.9 ± 7.9 | 112 ± 23 |
| OCC(O)C(O)C(O)CO (stereo not drawn) [Xylitol] | 96.8 ± 14 | 133 | 101 ± 15 | 95.5 | 97 ± 3.2 | 101 | 101 ± 7.7 | 90.3 ± 14 | 83.1 ± 8.9 |
| Br.CN1CCCC1Cc1c[nH]c2ccc(CCS(=O)(=O)c3ccccc3)cc12 (stereo not drawn) [Eletriptan HBr] | 91.4 ± 17 | 108 | 80.12 ± 0.74 | 86.1 | 83.7 ± 7.3 | 113 | 87 ± 9.9 | 83.3 ± 4.5 | 163 ± 24 |
| CC(C)OC(=O)C(C)(C)Oc1ccc(C(=O)c2ccc(Cl)cc2)cc1 [Fenofibrate] | 108 ± 18 | 106 | 93.6 ± 4.2 | 92.1 | 87.5 ± 35 | 135 | 89.1 ± 14 | 109 ± 1.6 | 137 ± 9.3 |
| CC1=NN(c2ccccc2)C(=O)C1 [Edaravone] | 80.8 ± 11 | 108 | 91.7 ± 13 | 100 | 99.37 ± 0.89 | 113 | 87.9 ± 16 | 83.1 ± 24 | 130 ± 10 |
| CC(C)(C)c1cc(NC(=O)Nc2ccc(-c3cn4c(n3)sc3cc(OCCN5CCOCC5)ccc34)cc2)no1 [Quizartinib (AC220)] | 168 ± 27 | 112 | 81.5 ± 1.3 | 111 | 94 ± 17 | 127 | 146 ± 29 | 74.2 ± 3.8 | 193 ± 34 |
| O=C(C=Cc1ccc(O)c(O)c1)OC1CC(O)(C(=O)O)CC(O)C1O (stereo not drawn) [Chlorogenic acid] | 104 ± 3.3 | 153 | 119 ± 45 | 95.8 | 107 ± 6.4 | 116 | 113 ± 2.8 | 101 ± 14 | 77 ± 12 |
| CC12C=CC(=O)C=C1CCC1C2C(=O)CC2(C)C1CCC2(O)C(=O)CO (stereo not drawn) [Prednisone] | 71.1 ± 46 | 93.9 | 118 ± 37 | 98.9 | 165 ± 8.5 | 138 | 103 ± 3.1 | 92.6 ± 38 | 130 ± 13 |

| Compound | cell viability [1] | cell viability [2] | cell viability [3] | cell viability [4] | cell viability [5] | cell viability [6] | cell viability [7] | cell viability [8] | cell viability [9] |
| --- | --- | --- | --- | --- | --- | --- | --- | --- | --- |
| Cc1cncc(CN2CCC(=C3c4ccc(Cl)cc4CCc4cccnc43)CC2)c1.O=C(O)C=CC(=O)O [Rupatadine Fumarate] | 89.8 ± 4.1 | 87.7 | 42 ± 3 | 70.2 | 58.2 ± 9.9 | 109 | 63.1 ± 3.4 | 78 ± 7.6 | 81.2 ± 3.8 |
| [I-].[K+] [Potassium Iodide] | 98.5 ± 37 | 134 | 97 ± 8.2 | 97.4 | 169 ± 3.2 | 127 | 102 ± 6.1 | 82 ± 5.4 | 121 ± 7.5 |
| CC(C)Cn1cnc2c(N)nc3ccccc3c21 [Imiquimod] | 92.9 ± 12 | 109 | 72.71 ± 0.55 | 42.7 | 91 ± 20 |  | 76.7 ± 1.4 | 115 ± 14 | 116 ± 8 |
| Nc1nc(N)nc(-c2cc(Cl)ccc2Cl)n1 [Irsogladine] | 92.7 ± 5.9 | 113 | 91.9 ± 16 | 89.7 | 102 ± 18 | 108 | 107 ± 4.4 | 114 ± 4.4 | 76.4 ± 4.1 |
| Cc1cc(C)cc(OCC2CNC(=O)O2)c1 (stereo not drawn) [Metaxalone] | 100 ± 16 | 155 | 108.2 ± 0.2 | 100 | 120 ± 9.4 | 137 | 105 ± 6.4 | 111 ± 4.7 | 102 ± 3 |
| CC(=O)N[C@H](Cc1ccc2ccccc2c1)C(=O)N[C@H](Cc1ccc(Cl)cc1)C(=O)N[C@H](Cc1cccnc1)C(=O)N[C@@H](CO)C(=O)N[C@@H](Cc1ccc(O)cc1)C(=O)N[C@H](CCCNC(N)=O)C(=O)N[C@@H](CC(C)C)C(=O)N[C@@H](CCCNC(=N)N)C(=O)N1CCC[C@H]1C(=O)N[C@H](C)C(N)=O [Cetrorelix] | 111 ± 16 | 131 | 96.7 ± 19 | 102 | 190 ± 48 | 151 | 96.1 ± 7 | 122 ± 61 | 132 ± 7.8 |
| CS(=O)(=O)N1CCN(Cc2cc3nc(-c4cccc5[nH]ncc45)nc(N4CCOCC4)c3s2)CC1 | 190 ± 66 | 94.8 | 89.23 ± 0.75 | 114 | 90.7 ± 3.3 |  | 88.5 ± 15 | 63.7 ± 3.2 |  |
| Cc1cc(C2CCCCC2)n(O)c(=O)c1.NCCO [Ciclopirox ethanolamine] | 113 ± 52 | 60.3 | 31.7 ± 9.4 | 69.4 | 59.3 ± 3.2 | 123 | 63.4 ± 8.2 |  | 86.4 ± 7 |
| CC12CCC3=C4CCC(=O)C=C4CCC3C1CCC2(O)CC#N (stereo not drawn) [Dienogest] | 178 ± 40 | 124 | 94.3 ± 2.7 | 82.2 | 170 ± 3.3 | 164 | 92.3 ± 3.2 | 105 ± 6.8 | 139 ± 9 |
| CC1COc2c(N3CCN(C)CC3)c(F)cc3c(=O)c(C(=O)O)cn1c23 (stereo not drawn) [Ofloxacin] | 123 ± 23 | 173 | 135 ± 18 | 86.6 | 186 ± 11 | 133 | 138.6 ± 1 |  | 159 ± 11 |
| NC(=O)c1cccnc1 [Nicotinamide] | 95.4 ± 11 | 114 | 95.5 ± 14 | 99.9 | 110 ± 5 | 107 | 99.57 ± 0.88 | 86.9 ± 12 | 94.7 ± 5.4 |
| CC(=O)O[C@@]12CO[C@@H]1C[C@H](O)[C@@]1(C)C(=O)[C@H](O)C3=C(C)[C@@H](OC(=O)[C@H](O)[C@@H](NC(=O)OC(C)(C)C)c4ccccc4)C[C@@](O)([C@@H](OC(=O)c4ccccc4)[C@H]21)C3(C)C [Docetaxel] | 154 ± 26 | 106 | 99.9 ± 18 | 124 | 116 ± 22 |  | 82 ± 10 | 96.3 ± 7.4 | 134 ± 5.3 |
| CCN(CC)CCNC(=O)c1cc(Cl)c(N)cc1OC [Metoclopramide] | 112 ± 6.5 | 107 | 90.8 ± 17 | 94.6 | 121 ± 10 | 72.6 | 98.01 ± 0.093 | 88.4 ± 2.2 | 113 ± 27 |
| NNC(=O)c1ccncc1 [Isoniazid] | 97.4 ± 7.2 | 109 | 92.6 ± 10 | 87.2 | 119 ± 13 | 127 | 72.6 ± 13 | 95.6 ± 4 | 114 ± 3.3 |
| Br.CN(C)CCC[C@]1(c2ccc(F)cc2)OCc2cc(C#N)ccc21 [Citalopram hydrobromide] | 103 ± 25 | 138 | 93.7 ± 14 | 108 | 103 ± 6.7 | 129 | 106 ± 9 | 94.2 ± 24 | 87.9 ± 8.7 |
| OCC(CO)NC1CC(O)(CO)C(O)C(O)C1O (stereo not drawn) [Voglibose] | 106 ± 13 | 109 | 93 ± 17 | 89.1 | 58.7 ± 0.94 | 129 | 80.3 ± 5.1 | 117 ± 27 | 110 ± 8.8 |
| C[N+](C)(C)CC(=O)[O-] [Betaine] | 107 ± 33 | 140 | 103 ± 12 | 90.7 | 140 ± 1.5 | 116 | 106 ± 5.9 | 99.7 ± 16 | 90 ± 12 |
| CCC(=O)NCCC1CCc2ccc3c(c21)CCO3 (stereo not drawn) [Ramelteon] | 98.9 ± 7 | 113 | 94 ± 8.3 | 93 | 94 ± 20 | 81.6 | 80.6 ± 1.4 | 80.7 ± 9.9 | 103 ± 3.4 |
| COc1ccccc1OCC(O)CN1CCN(CC(=O)Nc2c(C)cccc2C)CC1.Cl.Cl (stereo not drawn) [Ranolazine 2HCl] | 95.6 ± 9.7 | 124 | 102 ± 7.6 | 109 | 105 ± 6 | 138 | 85.7 ± 14 | 114 ± 1.7 | 158 ± 20 |
| CC(C)(O)c1ccccc1CCC(SCC1(CC(=O)[O-])CC1)c1cccc(C=Cc2ccc3ccc(Cl)cc3n2)c1.[Na+] (stereo not drawn) [Montelukast Sodium] | 41.5 ± 20 | 169 | 83.3 ± 85 | 103 | 45.5 ± 6.3 | 165 |  | 50.8 ± 12 | 156.57 ± 0.11 |
